The record followed here is PubChem BioAssay AID2544 (Sanford-Burnham Center for Chemical Genomics, 2010).

The whole screen tested about 330,000 compounds, of which about 390 (0.12%) were called active.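 Rule for the calls: active = inhibition reaching a set limit with compound at 10 µM in the primary screen (cut at about 35% in these data); inactive = the rest.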 Shown is part of a subset that was picked to be rich in actives.

Sequence of Intestinal-type alkaline phosphatase (Homo sapiens) (P09923 whole entry, looked up): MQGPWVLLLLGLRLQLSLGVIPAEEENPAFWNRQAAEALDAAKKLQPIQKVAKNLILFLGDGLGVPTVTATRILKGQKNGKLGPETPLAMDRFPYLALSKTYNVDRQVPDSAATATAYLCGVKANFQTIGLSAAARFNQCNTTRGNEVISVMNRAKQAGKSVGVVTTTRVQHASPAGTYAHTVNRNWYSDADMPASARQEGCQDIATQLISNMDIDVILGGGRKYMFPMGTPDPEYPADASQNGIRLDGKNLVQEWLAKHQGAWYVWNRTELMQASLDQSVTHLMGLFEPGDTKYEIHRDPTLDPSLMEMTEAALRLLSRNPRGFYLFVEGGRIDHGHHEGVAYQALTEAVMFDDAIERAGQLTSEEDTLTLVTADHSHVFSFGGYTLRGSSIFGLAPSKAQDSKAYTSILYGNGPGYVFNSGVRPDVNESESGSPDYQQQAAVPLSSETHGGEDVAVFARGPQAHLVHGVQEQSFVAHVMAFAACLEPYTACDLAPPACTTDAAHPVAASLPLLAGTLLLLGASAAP

This experiment addresses Intestinal-type alkaline phosphatase (Homo sapiens) (UniProt P09923). The experiment is described as follows: human IAP inhibitors, primary screen, biochemical, luminescence, uHTS (AID 2544).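 Note: plate controls were DMSO wells with enzyme for no effect and no-enzyme buffer wells for full effect.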 As to conditions: purified IAP, CDP-Star luminescence, 30 min; at 10 µM; stronger effect = higher value.
Turning to `Cc1cccn2c(=O)nc(SCC(=O)NCc3ccccc3Cl)nc12`, the inhibition is -1.6% (inactive).
The figure for `COCCNC(=O)/C(C#N)=C/c1nc(N(C)C)n(-c2ccc(F)cc2)c1Cl` is 8.4% (inactive).
Regarding `Cc1ccc(C(=O)N(CC(=O)NC2CCCC2)c2ccc(F)cc2)s1`, the inhibition is -20.5% (inactive).
Consider `CC(C)Oc1c(Br)cc(Br)cc1/C=N/NC(N)=S`, for which the inhibition was 14.7% (inactive).
The figure for `CCC(C)N(C(=O)COC(=O)C1C(C(=O)OC)=C(C)NC(C)=C1C(=O)OC)C1CCS(=O)(=O)C1` (stereo not given) is -1.2% (inactive); for `O=c1[nH]c(/C=C\c2cccc(C(F)(F)F)c2)nc(O)c1[N+](=O)[O-]` it is -10.6% (inactive).
The figure for `O=C(NCCCc1ccccc1)C1CCC(CNc2c(N3CCCCC3)c(=O)c2=O)CC1` (stereo not given) is -6.9% (inactive).
Turning to `COc1ccc(CNC(=O)/C(C#N)=C/c2cccc(OC)c2OC)cc1`, the inhibition is -1.8% (inactive).
The figure for `Cc1cc(N)n2nc(-c3ccc(C(C)(C)C)cc3)cc2n1` is -9% (inactive); for `Cc1cc([N+](=O)[O-])nn1CCCC(=O)Nc1cccnc1Cl` it is 6.1% (inactive); for `COCCSc1nnc(NC(=O)CCS(=O)(=O)Cc2ccccc2)s1` it is 35.1% (active).
The figure for `COc1ccc(-c2cn3ccc(C)cc3n2)cc1` is -3.2% (inactive); for `COCCNC(=O)/C(C#N)=C/c1cccc(OCc2ccccc2)c1` it is 1.1% (inactive); for `O=C1N(c2ccc(Cl)cc2)C(c2ccc(Cl)cc2)N2CCCN12` (stereo not given) it is 0.2% (inactive).
As for `CC[C@]1(c2ccccc2OC)C(=O)N(C(=O)OC)N1C(=O)OC`, the inhibition is 8.5% (inactive).
In the case of `CN(Cc1ccccc1Cl)C(=O)C1CCC(=O)N(CCc2cccc(F)c2)C1` (stereo not given), the inhibition is -4.4% (inactive).
With `Cc1cc(C)nc(SCc2nnc(SCC(=O)OC3CCCCC3)o2)n1`, the inhibition is -7.3% (inactive).
On to `COc1cccc(CNC(=O)C2CC(=O)N(C3CCCCCCC3)C2)c1` (stereo not given), for which the inhibition is -15% (inactive).
To `Cc1sc2ncn(CC(=O)NCCN(C)C)c(=O)c2c1S(=O)(=O)N1CCC(C)CC1` belongs 10.2% (inactive).
To `O=C1CN(C(=O)COC(=O)c2cnc(Cl)c(Cl)c2)c2ccccc2N1` belongs 6.4% (inactive); to `CC(NCCc1ccc(S(N)(=O)=O)cc1)C(=O)NCc1ccccc1` (stereo not given), 8.3% (inactive); to `COc1ccc(C(C(=O)NC(C)(C)C)N(C(=O)Cn2nnc3ccccc32)c2ccc(C(C)=O)cc2)cc1O` (stereo not given), -15.8% (inactive).
The figure for `O=C(NCCCN1CCCCC1)C1CC(=O)N(CCc2ccccc2)C1` (stereo not given) is -4.4% (inactive); for `Cc1cccc(-n2c(O)c(C=Nc3ccccc3N)c(=O)[nH]c2=O)c1` it is 14.1% (inactive); for `CCN(C(=O)COC(=O)Cc1c(F)cccc1Cl)c1c(N)n(Cc2ccccc2)c(=O)[nH]c1=O` it is -9.2% (inactive).

The term inhibition denotes the drop in the measured response relative to a control, in per cent.
